# Measurements taken from PubChem BioAssay (NCATS).
# Records with an inconclusive call do not appear. Where a call stands in place of a potency, no number is given. Active and inactive are the calls of the source. The call rests on the fitted dose curve; in most records, active means well fitted curve in the direction sought with a large enough effect; inconclusive means small, poorly fitted or top-dose-only effect, or another doubt; inactive means no such curve, though single readings can be large; an effect the other way counts as inactive or inconclusive. Positions of bridges follow the written chain, without caps; N, C: chain ends. Non-standard residues stand in square brackets, D forms with d. Residues, ends and D or L forms follow the SMILES beside them. ξ: configuration not given here. *: point of attachment. ξDab(CH2SO3H) = NC(CCNCS(=O)(=O)O)C(=O)O; Octanoyl(6-Me) = CCC(C)CCCCC(=O)*; Dab = NCC[CH](N)C(=O)O
# Experiments:
# [1] = target: Furin (Homo sapiens) (UniProt P09958); assay: Furin counterscreen qHTS for Zika virus inhibitors (AID 1347149); further: nearly all actives have a fitted effect of over 70% in size; further: potency means the concentration at half of the fitted maximal effect;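 on activity change, negative = inhibition: purified recombinant full-length human furin enzyme at 5 nM; fluorescence gain from furin cutting a BOC-RVRR-AMC peptide substrate over 15 min; top concentration of the series differs between compounds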
# Chain of Furin (Homo sapiens) (P09958 whole entry, looked up): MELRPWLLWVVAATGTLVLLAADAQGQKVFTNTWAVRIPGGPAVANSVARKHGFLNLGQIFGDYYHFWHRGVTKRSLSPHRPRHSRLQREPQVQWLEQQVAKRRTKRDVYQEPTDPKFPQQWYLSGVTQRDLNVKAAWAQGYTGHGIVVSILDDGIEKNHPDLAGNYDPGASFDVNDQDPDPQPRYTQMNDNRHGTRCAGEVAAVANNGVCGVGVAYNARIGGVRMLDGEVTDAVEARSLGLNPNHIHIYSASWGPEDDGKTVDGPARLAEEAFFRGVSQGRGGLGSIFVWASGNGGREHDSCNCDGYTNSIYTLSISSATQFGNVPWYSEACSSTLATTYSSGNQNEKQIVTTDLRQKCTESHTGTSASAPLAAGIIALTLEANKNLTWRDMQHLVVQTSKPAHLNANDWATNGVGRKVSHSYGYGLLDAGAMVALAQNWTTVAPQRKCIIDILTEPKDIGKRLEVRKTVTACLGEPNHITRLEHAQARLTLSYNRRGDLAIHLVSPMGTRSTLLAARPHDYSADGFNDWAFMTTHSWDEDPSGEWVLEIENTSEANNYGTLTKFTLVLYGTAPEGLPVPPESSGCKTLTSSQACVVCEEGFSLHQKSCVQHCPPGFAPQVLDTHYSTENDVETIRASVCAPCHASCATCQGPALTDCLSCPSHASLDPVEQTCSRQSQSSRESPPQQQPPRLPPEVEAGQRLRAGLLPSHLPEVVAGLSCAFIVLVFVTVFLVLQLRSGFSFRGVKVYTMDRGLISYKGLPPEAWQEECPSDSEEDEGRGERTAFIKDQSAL
# Outline: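 Counterscreen measures cleavage of 2 microM BOC-RVRR-AMC, below its ~15 microM Km, by 5 nM full-length human furin at pH 7.0 after a 15-min compound preincubation. Inhibition derives from the 15-min fluorescence increase at 37C.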
# [2] = Tertiary RLuc qRT-PCR qHTS assay for Zika virus inhibitors (AID 1347169); further: top concentration of the series differs between compounds; nearly all actives have a fitted effect of over 55% in size
# Outline: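 Vero cells (1,000 per well) plated overnight at 37 degrees C, treated with compound in DMSO, then infected with recombinant ZIKV-RLuc (Cambodian) at MOI 1-2 for 48-72 hrs. Live-cell Renilla luciferase substrate added; luminescence read after 1-1.5 hrs.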
# [3] = target: Calcium and integrin-binding protein 1 (Homo sapiens) (UniProt Q99828); assay: Primary qHTS for Identification of Calcium Integrin Binding Protein 1 (CIB1) Competitor (AID 1508620);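 further: GST tagged CIB1 binding a fluorescein labelled alphaIIb integrin peptide tracer; top concentration of the series differs between compounds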
# Chain of Calcium and integrin-binding protein 1 (Homo sapiens) (Q99828 whole entry, looked up): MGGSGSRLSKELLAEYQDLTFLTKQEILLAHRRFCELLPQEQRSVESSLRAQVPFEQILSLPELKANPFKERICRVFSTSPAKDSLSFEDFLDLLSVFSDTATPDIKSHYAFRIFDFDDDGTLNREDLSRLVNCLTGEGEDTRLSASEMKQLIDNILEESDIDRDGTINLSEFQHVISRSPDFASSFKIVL
# Outline: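 Fluorescence polarization competition: GST-tagged CIB1 (1 uM final) preincubated with compound 15 min at room temperature, then FITC-labelled alphaIIb peptide (100 nM final) added. After 15 min at room temperature, polarization read at Ex 480/Em 540.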
# [4] = tested on: Zika virus NS2B-NS3 protease (linked construct); assay: 384 well plate NINDS Rhodamine confirmatory qHTS for Zika virus inhibitors (AID 1347164);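 further: fluorescence from protease cleavage of Ac-LKRR-rhodamine 110 substrate; potency means the concentration at half of the fitted maximal effect; nearly all actives have a fitted effect of over 65% in size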
# Outline: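 Linked protease at a final 5 nM, 30 nM or 60 nM was preincubated ~15 min with compounds, then given 10 microM Ac-LKRR-Rhodamine 110. Fluorescence (ex 485/em 538 nm) after 25 min in the dark at room temperature.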
# [5] = tested on: Zika virus NS2B-NS3 protease (linked); assay: 384 well plate NINDS AMC confirmatory qHTS for Zika virus inhibitors (AID 1347163); further: potency means the concentration at half of the fitted maximal effect; nearly all actives have a fitted effect of over 50% in size
# Outline: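 Fluorescence at 355/460 nm was read after 25 minutes of cleavage of 30 microM Ac-VKTGKR-AMC at room temperature, in the dark. Before substrate addition, compounds (up to 1 mM final) sat ~15 minutes with 5, 30 or 60 nM linked protease. Signals were normalized to no-enzyme and no-inhibitor wells.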
# [6] = tested on: Zika virus NS2B-NS3 protease (unlinked complex); assay: Confirmatory screen GU AMC qHTS for Zika virus inhibitors (AID 1347153); further: nearly all actives have a fitted effect of over 70% in size;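 on potency: enzyme at 25 nM with substrate at 10 µM below its Km of 18.3 µM; potency means the concentration at half of the fitted maximal effect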
# Outline: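 Fluorescence change (ex 340/em 450 nm) over 15 min, ~20% substrate conversion, normalized to no-inhibitor and no-enzyme controls, then Hill-fitted. Unlinked protease at 25 nM; AMC peptide 10 µM.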
# [7] = tested on: Zika virus NS2B-NS3 protease; assay: Primary screen GU AMC qHTS for Zika virus inhibitors (AID 1347154); further: nearly all actives have a fitted effect of over 70% in size; further: potency means the concentration at half of the fitted maximal effect
# Outline: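 Unlinked Zika NS2B hydrophilic domain–NS3 protease complex at 25 nM in 10 mM Tris-HCl pH 8.0, 0.01% Tween 20, with an AMC peptide substrate. Fluorescence change (340/450 nm) over 15 min at room temperature, normalized to controls, fitted to 4-parameter Hill.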
# [8] = Vero cells viability qHTS for Zika virus inhibitors (AID 1347167)
# Outline: (§1)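 qHTS titration; 24-48 h compound exposure, 37 degrees C/5% CO2; DMEM, 4% FBS; CellTiter Glo ATP luminescence.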
# [9] = HepG2 cells viability qHTS for Zika virus inhibitors (AID 1347168)
# Outline: as §1
# [10] = Primary qHTS for small molecule stabilizers of the endoplasmic reticulum resident proteome: Secreted ER Calcium Modulated Protein (SERCaMP) assay (AID 1508630)
# Outline: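 The SH-SY5Y reporter protocol was run at 3 concentrations up to 38.3 uM (primary) or 11 concentrations (follow-up): 16 h compound, 100 nM thapsigargin for 4 h, then extracellular luciferase luminescence.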
compound,measurement,setting,value
COc1ccc(C(=O)Nc2ccc(C(=O)OCc3cc(=O)n4nc(C5CC5)sc4n3)cc2)cc1,Potency,[1],13.2 µM (active)
same,Potency,[2],inactive
O=C(OCC#CCSc1nnc(-c2cccc3ccccc23)o1)c1sc2ccccc2c1Cl,Potency,[1],46.9 µM (active)
same,Potency,[2],inactive
same,outcome,[3],inactive
O=C(O)COc1ccc(-c2nccc3c2C(=O)N(Cc2cccc(C(F)(F)F)c2)CC(COc2ccc4cnccc4c2)O3)cc1 (stereo unspecified),Potency,[1],62.2 µM (active)
same,Potency,[4],35.5 µM (active)
same,Potency,[2],inactive
Cc1cccc(C(=O)Nc2ccc(C(=O)OCc3cc(=O)n4c5c(sc4n3)CCCC5)cc2)c1,Potency,[1],46.9 µM (active)
same,Potency,[2],inactive
CC(C)c1nn2c(=O)cc(COC(=O)c3ccc(NC(=O)c4ccccc4Cl)cc3)nc2s1,Potency,[1],inactive
same,Potency,[2],inactive
CCC(C)CCCCC(=O)NC(CCNCS(=O)(=O)O)C(=O)NC(C(=O)NC(CCNCS(=O)(=O)O)C(=O)NC1CCNC(=O)C(C(C)O)NC(=O)C(CCNCS(=O)(=O)O)NC(=O)C(CCNCS(=O)(=O)O)NC(=O)C(CC(C)C)NC(=O)C(CC(C)C)NC(=O)C(CCNCS(=O)(=O)O)NC1=O)C(C)O (stereo unspecified) ({Octanoyl(6-Me)}-[ξDab(CH2SO3H)]T[ξDab(CH2SO3H)][Dab][ξDab(CH2SO3H)]LL[ξDab(CH2SO3H)][ξDab(CH2SO3H)]T; lactam 4-C; configuration not given here),Potency,[1],inactive
same,Potency,[5],25.1 µM (active)
same,Potency,[2],inactive
O=C(O)COc1ccc(-c2nccc3c2C(=O)N(Cc2ccccc2)CC(COc2ccc4cccnc4c2)O3)cc1 (stereo unspecified),Potency,[1],49.4 µM (active)
same,Potency,[4],44.7 µM (active)
same,Potency,[2],inactive
O=C(OCC#CCSc1nnc(-c2cccc3ccccc23)o1)c1sc(Cl)c(Cl)c1Cl,Potency,[1],14.8 µM (active)
same,Potency,[2],inactive
same,outcome,[3],inactive
C=NC(C(=O)N[C@H]1C(=O)N2C1SC(C)(C)C2C(=O)O)c1ccccc1 (stereo partly specified),Potency,[6],inactive
same,Potency,[7],26.7 µM (active)
same,Potency,[8],inactive
same,Potency,[9],inactive
same,Potency,[2],inactive
same,Potency,[10],inactive
CCCCC/C=C\C/C=C\CCCCCCCC(=O)NCC(=O)O,"activity change, negative = inhibition",[7],18.9% [at 6.83 µM] (inactive)
Cn1cnnc1Sc1c([N+](=O)[O-])ncn1C,Potency,[7],inactive
COc1ccccc1N1CCN(CC2CN3C(=O)N(C)c4ccccc4C3=N2)CC1 (stereo unspecified),Potency,[7],inactive
CCn1c(=O)n(C2=C(CO)CN(CC3CCCCCCC3)CC2)c2ccccc21,Potency,[7],inactive
O=C(C1CCCCC1)N(CCN1CCN(c2ccccc2CO)CC1)c1ccccn1,Potency,[7],inactive
O=C(NCCCCN1CCN(c2cccc(Cl)c2Cl)CC1)c1ccc2c(c1)Cc1ccccc1-2,Potency,[7],inactive
CC(C)C(NS(=O)(=O)c1ccc(-c2ccc(Br)cc2)cc1)C(=O)O (stereo unspecified),Potency,[7],inactive
O=C(O)C(Cc1ccc2c(c1)oc1ccccc12)NCP(=O)(O)O (stereo unspecified),Potency,[7],inactive
COCCNC(=O)COc1ccc(OCCNC[C@H](O)COc2ccccc2)cc1,Potency,[7],inactive
CN(C)[C@@H]1C(=O)C(C(=O)NCN2CCCC2)=C(O)[C@@]2(O)C(=O)C3=C(O)c4c(O)cccc4[C@@](C)(O)[C@H]3C[C@@H]12,Potency,[6],9.61 µM (active)
same,Potency,[8],inactive
same,Potency,[9],inactive
same,Potency,[10],inactive
CCCCn1c(=O)c2[nH]c(C34CC5CC(CC3C5)C4)nc2n(CCCO)c1=O,Potency,[7],inactive
